# Screening results as filed in PubChem.
# TMEM16A inh = TMEM16A chloride channel inhibitors, primary screen, cell-based, HTS; 1.2% of 310,000 active; HEK293 TMEM16A/YFP iodide influx fluorescence, ionomycin; normalized B-score (activity score, 25-100; higher = stronger inhibition) at 10 µM;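 active = ratio plate-corrected score three or more library SD toward inhibition, starting fluorescence score within five deviations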;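 note: score derived from kinetic fluorescence span divided by baseline fluorescence per well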
# Target sequence (Q8BHY3 whole entry, looked up): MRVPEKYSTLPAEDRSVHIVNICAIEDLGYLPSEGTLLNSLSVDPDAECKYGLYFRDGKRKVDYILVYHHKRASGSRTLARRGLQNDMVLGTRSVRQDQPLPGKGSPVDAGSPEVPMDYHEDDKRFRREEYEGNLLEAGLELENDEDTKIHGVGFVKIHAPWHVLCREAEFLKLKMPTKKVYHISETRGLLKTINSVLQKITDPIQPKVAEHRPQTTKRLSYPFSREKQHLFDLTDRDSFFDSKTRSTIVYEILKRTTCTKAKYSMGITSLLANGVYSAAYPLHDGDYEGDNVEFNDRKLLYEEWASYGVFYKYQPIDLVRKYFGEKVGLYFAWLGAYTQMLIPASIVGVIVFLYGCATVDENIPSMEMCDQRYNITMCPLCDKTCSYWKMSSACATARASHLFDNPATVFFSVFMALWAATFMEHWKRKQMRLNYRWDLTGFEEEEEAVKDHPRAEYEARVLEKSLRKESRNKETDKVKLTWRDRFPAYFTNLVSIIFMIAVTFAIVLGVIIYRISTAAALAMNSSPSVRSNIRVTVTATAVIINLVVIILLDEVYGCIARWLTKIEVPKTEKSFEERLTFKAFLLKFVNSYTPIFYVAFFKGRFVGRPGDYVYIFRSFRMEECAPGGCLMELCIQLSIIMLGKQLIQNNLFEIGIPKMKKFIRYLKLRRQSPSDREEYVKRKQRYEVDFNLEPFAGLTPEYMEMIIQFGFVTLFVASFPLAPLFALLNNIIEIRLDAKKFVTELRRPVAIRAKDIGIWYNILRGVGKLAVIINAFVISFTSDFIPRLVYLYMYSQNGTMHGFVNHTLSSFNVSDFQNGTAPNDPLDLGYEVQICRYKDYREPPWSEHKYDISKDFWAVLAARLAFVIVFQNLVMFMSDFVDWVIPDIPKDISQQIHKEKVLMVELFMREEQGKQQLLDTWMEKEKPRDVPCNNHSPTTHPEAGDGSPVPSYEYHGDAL
# CHT PAM = CHT positive allosteric modulators, primary screen, cell-based, membrane potential dye, choline EC20; B-score at 10 µM; High affinity choline transporter 1 (Homo sapiens), Q9GZV3; CHT-expressing cells; hits give high values; LV-AA mutant CHT in HEK293 cells; 0.49% of 310,000 active;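 active = initial fluorescence not abnormally high and integrated response B-score, plate-corrected, over 3 SD above library mean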
# ANO1 activ = TMEM16A chloride channel activators or potentiators, primary screen, cell-based, HTS; Anoctamin-1 (Mus musculus), Q8BHY3; HEK293 TMEM16A/YFP-H148Q/I152L, iodide quench fluorescence; hits give low values; B-score at 10 µM; 0.3% of 340,000 active;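 active = fluorescence-ratio B-score plate-corrected deviation score at least 3 library SD below zero, with starting fluorescence score within 5 deviations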;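 note: channel opened by trigger with iodide after compound preincubation; score built on the fluorescence ratio of max minus min over baseline; more negative score means more quench and so TMEM16A activation or potentiation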
# CHT block = inhibitors of human choline transporter CHT; B-score at 10 µM; High affinity choline transporter 1 (Homo sapiens), Q9GZV3; AID 488975, 2010; 0.86% of 310,000 active; CHT-expressing cells, membrane potential dye, choline response; hits give low values;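 active = B-score over 3 SD under the library average, and starting fluorescence ratio not unusually high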;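 note: choline stimulus applied at its EC90 after an EC20 pre-addition; B-score computed on integrated fluorescence ratio after choline addition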
# CHT activ conf = CHT activators, confirmation, cell-based, membrane potential dye, duplicate. shares compounds with CHT PAM. CHT-expressing cells, membrane potential dye fluorescence (FDSS); % of choline EC20–EC90 response window; HEK293 expressing CHT LV-AA mutant; choline added at its EC20. activation, % at 10 µM. 91% of 2,500 active. AID 504833, 2011;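 active = primary screen active, with duplicate mean activation above negative control mean plus 3 SD, cut at about 11% in these data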
# HEK293 MP dye = membrane potential response in parental HEK293 cells, counter-screen for CHT activator project, cell-based, membrane potential dye; ratio readout change at 10 µM, hits read low; 62% of 2,500 active; AID 623908, 2012; shares compounds with CHT PAM; membrane potential dye fluorescence (FDSS); measured after EC20 choline addition;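 active = duplicate-averaged ratio beyond 3 SD from buffer wells, up or down, though filed actives are nearly all decreases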
# The depositor's hits bear a star; i = inactive; nt = not tested or not shown. Most compounds without a hit are left out; they make up all but 2.3% or so of the library.
SMILES,TMEM16A inh,CHT PAM,ANO1 activ,CHT block,CHT activ conf,HEK293 MP dye
CN(C)c1cc[n+](CC(=O)Nc2ccc([N+](=O)[O-])cc2Cl)cc1,i,6.5*,i,i,5,-33*
CCCOc1c(OC)cccc1C1CC(=O)Nc2cc3c(cc21)OCCO3 (stereo not given),i,i,i,i,10,i
CC(C)(C)c1ccc(C(=O)NNC(=O)CCc2ccccc2)cc1,i,i,i,i,nt,nt
CCN1C(N(C)CCc2cccs2)=N[C@@H](c2ccccc2)C(C(=O)OC)=C1C,i,13*,i,i,26*,i
Cc1noc(C)c1NC(=O)N(C)C[C@@H]1Oc2c(NC(=O)c3ccncc3)cccc2C(=O)N([C@H](C)CO)C[C@@H]1C,nt,nt,i,nt,nt,nt
CCc1ccc(NC(=S)N(CCCN2CCOCC2)Cc2ccccn2)cc1,i,i,i,i,nt,nt
CC(C)NC(=O)Nc1cccc2c1O[C@H](CN(C)S(C)(=O)=O)[C@@H](C)CN([C@H](C)CO)C2=O,nt,nt,i,nt,nt,nt
C(=NOCc1ccccc1)c1cccnc1,nt,nt,i,nt,nt,nt
C/C(=N\NC(=O)C1CC1)c1ccc(C)cc1C,i,i,i,i,nt,nt
Cn1c(=N)n(CC(=O)c2ccc(Br)cc2)c2ccccc21,i,i,i,i,nt,nt
O=C(Nc1cccc(C(F)(F)F)c1)c1cccnc1NCCO,i,i,i,i,nt,nt
CCCn1c(=N)c(C(=O)NC2CCCC2)cc2c(=O)n3cccc(C)c3nc21,i,i,i,i,nt,nt
CN(C)c1cc[n+](Cc2c(Cl)cccc2Cl)cc1,i,6.8*,i,i,43*,-46*
Cc1cc(=O)n2c3ccccc3n(CC(O)CN3CCN(CCO)CC3)c2c1C#N (stereo not given),i,i,i,i,46*,-34*
O=[N+]([O-])c1ccc(C[n+]2cccc3c4ccccc4ccc32)cc1,i,10*,i,i,75*,-75*
CN1CCN(c2nc(-c3ccccn3)nc3ccccc23)CC1,i,9.1*,i,i,55*,-94*
Cc1cc(=O)n2c3ccccc3n(CC(O)CN3CCN(Cc4ccccc4)CC3)c2c1C#N (stereo not given),i,7.6*,i,i,51*,-55*
O=C1c2nc3cc(-c4ccco4)[nH]n3c(=O)c2CN1Cc1ccccc1,i,7*,i,i,30*,-55*
Cn1c(-c2ccccn2)[n+](C)c2ccccc21,i,i,i,i,44*,-37*
N#CC(C#N)=C1C=CC=CN1/C(=C\c1ccccc1)C(=O)c1cccs1,i,i,i,i,nt,nt
CC(C)N(CCO)Cc1nc(C(c2ccccc2)c2ccccc2)no1,i,i,i,i,nt,nt
CCn1c(SCC(=O)NC2CCCC2)nnc1C(C)C,i,i,i,i,nt,nt
COCCN=c1scc(-c2ccco2)n1/N=C/c1ccc(O)c(O)c1O,i,i,i,i,nt,nt
CC1(C)Cc2c(sc(NC(=O)C(C)(C)C)c2C#N)C(C)(C)N1,i,i,i,i,nt,nt
CC(C)CC(c1nnnn1C(C)C)N1CCN(c2cccc(Cl)c2)CC1 (stereo not given),i,i,i,i,26*,i
COc1ccc(CNC(=O)C(c2cccs2)N(Cc2ccco2)C(=O)Cc2cccs2)cc1 (stereo not given),i,6.6*,i,i,26*,i
CC(Sc1ccc(Cl)cc1)C(=O)Nc1ccccc1-c1ccccc1 (stereo not given),i,7*,i,i,35*,i
Cn1c(SCc2ccccc2Cl)nc2c1c(=O)[nH]c(=O)n2C,i,i,i,i,nt,nt
Cc1ccccc1-c1nc(CN2CCC(C(=O)NCCCN3CCOCC3)CC2)c(C)o1,i,i,i,i,40*,-26*
